Compound activity deposited in PubChem BioAssay by several laboratories.
cardiac RTF act: cardiac RTF calcium sensitization. P19429+P45379. IANBD-labeled TnC RTF fluorescence at EC20 calcium; 0% EC20 calcium, 100% full calcium. activation, % at 7.2 µM. 340,000 tested, 0.24% active;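 active means activation above the mean over all tested compounds plus 3 SD, cut at about 30% in these data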;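 further: rise in fluorescence read as greater calcium sensitivity of cardiac thin filaments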
IDE cell activ: boosts human insulin-degrading enzyme activity in HEK cells; 340,000 tested, 0.073% active; P14735; activation, % at 5.96 µM; AID 493087; FAbeta-B cleavage, fluorescence polarization; 0% vehicle, 100% cell-free pure enzyme wells;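 active means activation above the mean of all tested compounds plus 3 SD, set per screening campaign, cut at about 17% in these data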
CRFBP-R2 agonist: agonists of human CRF-binding protein/CRF-R2 receptor complex; HEK293 CRF-R2/CRF-BP, calcium dye fluorescence (FLIPR); percent of saturating CRF peptide response; activation, % at 13.2 µM; 350,000 tested, 0.46% active; AID 588473;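 active means activation of at least 50%, plus an integration ratio under a set limit after plate pattern correction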
IDE cell inh: cellular human IDE inhibition. 320,000 tested, 0.41% active. HEK cells, FAbetaB cleavage, fluorescence polarization. inhibition, % at 5.59 µM;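 active means percent inhibition above the average of all tested compounds plus 3 SD, set per screening campaign, cut at about 16% in these data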;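 further: IDE supplied by intact live HEK cells; FP after avidin binding of uncleaved biotin substrate so inhibition keeps polarization high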
TPT1 inh: blocks Candida albicans tRNA 2'-phosphotransferase. inhibition, % at 5 µM. 300,000 tested, 0.81% active. recombinant caTPT1, FP RNA substrate dephosphorylation;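 active means inhibition above the mean of all tested compounds plus 3 SD, set per screening campaign, cut at about 24% in these data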
Cardiac RTF inh: cardiac RTF calcium desensitization. inhibition, % at 7.15 µM. 340,000 tested, 0.12% active. P19429+P45379. IANBD-labeled cardiac RTF, Ca2+ fluorescence;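 active means inhibition above the mean inhibition of all tested compounds plus 3 SD, cut at about 17% in these data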;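 further: assay run at fixed EC70 calcium of 1.6 mM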
Hits are given with their value; – = inactive; · = no result shown. Most compounds without a hit are left out; they make up all but 1.5% or so of the library.

SMILES | cardiac RTF act | IDE cell activ | CRFBP-R2 agonist | IDE cell inh | TPT1 inh | Cardiac RTF inh
S=C(NCCCN1CCOCC1)N1CCN(c2nc(-c3ccc(Cl)cc3)cs2)CC1 | – | – | – | 23 | – | –
CN(C)c1ccc(NC(=O)CCN2CCN(c3ccccn3)CC2)cc1 | – | – | – | – | – | –
CCc1ccccc1N=Cc1c(C)c(C#N)c2[nH]c3ccccc3n2c1=O | – | – | 164.8 | · | · | –
CCOc1ccc(C2C(C#N)=C(N)N(N(C)C)C3=C2C(=O)CC(C)(C)C3)cc1 (stereo not given) | – | – | – | – | – | –
CC(C)CCN1C(=O)c2cccc3c(N)ccc(c23)C1=O | 658 | 54 | 166 | – | – | –
NC(=O)c1ccsc1NC(=O)COC(=O)CNC(=O)c1ccc(Cl)cc1 | – | – | – | – | · | –
CC1CCC(NC(=O)CN2C(=O)NC3(CCCCCC3)C2=O)CC1 (stereo not given) | – | – | – | – | · | –
c1ccc(-c2noc(C34CC5CC(CC(C5)C3)C4)n2)cc1 | – | – | – | – | – | –
O=C(NC(=S)NNC(=O)c1cccs1)c1ccccc1 | – | – | – | – | – | –
O=c1oc(-c2ccccc2)c(-c2ccccc2)c2ccccc12 | – | – | – | · | · | –
CN(C)N1C(=O)c2c(Cl)c(Cl)c(Cl)c(Cl)c2C1=O | – | – | – | · | · | –
O=C1NC(=O)C2(N1)C(=O)c1cccc3cccc2c13 (stereo not given) | · | · | 85 | · | · | ·
CCOC(=O)/C=c1/s/c(=C/c2ccc3cc(OC)ccc3c2)c(=O)n1CC(=O)NCC1CCCO1 (stereo not given) | – | – | 79 | · | · | –
C=CCNC(=S)NCc1ccccc1 | – | – | – | – | – | –
COc1ccc(NC(=O)CN(C)C(=O)CSc2ccc3c(c2)OCCO3)cc1 | – | – | 181 | – | – | –
O=c1nc2c(O)cccn2c2c1c(=O)[nH]c1ccccc12 | 40 | – | – | · | · | –
Cc1ccccc1OCCC(=O)Nc1cc(S(=O)(=O)N2CCCCC2)ccc1N1CCN(C)CC1 | – | – | 68 | · | · | –
Cc1cc(C(=O)O)cc(S(=O)(=O)Nc2c(C)nn(C)c2C)c1C | – | – | – | – | · | –
COc1ccc(OC)c(-c2oc3ccccc3c(=O)c2O)c1 | – | – | – | – | – | –
CCN1C(=O)[C@H]2[C@@H](c3ccc(C)cc3)N3C(=O)N(c4ccc(OC)cc4)C(=O)[C@@]3(C)[C@H]2C1=O | – | – | – | – | – | –
O=C(NCc1ccc(Cl)cc1)C1CCN(c2cnccn2)CC1 | 30 | – | – | – | – | –
O=C(C1=C(O)C(=O)N(c2nccs2)C1c1ccccc1)c1cc2ccccc2o1 (stereo not given) | 34 | – | 168 | – | – | –
CCCC(=O)Nc1sc2c(c1C#N)CCCC2 | – | – | – | – | – | –
Cc1ccc(C)c(N2CCN(C(=O)CN3C(=S)NC(C)(C)CC3C)CC2)c1 (stereo not given) | 31 | – | – | – | – | –
CCOC(=O)c1c(C)[nH]c(N=Nc2ccc(OC)cc2)c1C | – | – | – | – | – | –
SMILES | cardiac RTF act | IDE cell activ | CRFBP-R2 agonist | IDE cell inh | TPT1 inh | Cardiac RTF inh
c1ccc(-c2nnnn2-c2ccccc2)cc1 | – | – | – | · | · | –
C#CCOCCOCCOCCNc1nc(N2CCN(C(=O)CCCCCCCCCCNC(=O)[C@H](CCCCN)n3cc(C[C@@H](C)CC)nn3)CC2)nc(N2CCN(C(=O)CCCCCCCCCCNC(=O)[C@@H]([C@H](C)O)n3cc(C)nn3)CC2)n1 | – | 34 | – | – | – | –
C#CCOCCOCCOCCNc1nc(N2CCN(C(=O)CCCCCCCCCCNC(=O)[C@@H](CCSC)n3cc(CCO)nn3)CC2)nc(N2CCN(C(=O)CCCCCCCCCCNC(=O)[C@H](CCCN=C(N)N)n3cc(C[C@@H](C)CC)nn3)CC2)n1 | – | 45 | – | – | – | –
CC(=O)Nc1ccc(N2S(=O)(=O)c3ccccc3S2(=O)=O)cc1 | – | 20 | – | – | – | –
Cc1cccc(C(=O)OCC(=O)N(CC(C)C)c2c(N)n(Cc3ccccc3)c(=O)[nH]c2=O)c1C | – | – | – | · | · | –
CC1(c2ccccc2)NC(=O)N(CC(=O)N(c2ccccc2)C2CCS(=O)(=O)C2)C1=O (stereo not given) | – | – | – | – | · | –
Cc1ccc(N(C(=O)c2csnn2)C(C(=O)NC2CCCCC2)c2ccncc2)c(C)c1 (stereo not given) | – | – | – | – | – | –
Cc1cccc(C(=O)NC(=S)NNC(=O)c2ccc(Cl)cc2)c1 | – | – | 213 | – | – | –
CN=Cc1sc2ccccc2c1O | – | – | – | – | – | –
O=S1(=O)NC(C2CC2c2ccccc2)CCO1 (stereo not given) | – | – | – | – | – | –
Cc1ccc(OCCSc2nc3ccccc3n2CCC(=O)O)cc1 | – | – | – | – | – | –
CCCCNc1c(-c2ccc(SC(C)CC)cc2)nc2cnccn12 (stereo not given) | – | 20 | – | – | · | –
CC(C(=O)Nc1ccc2c(c1)OCCO2)c1ccc([N+](=O)[O-])cc1 (stereo not given) | – | – | 110 | – | – | –
CCOC(=O)C1=C(COC(=O)c2ccc3ccccc3c2O)NC(=O)NC1C (stereo not given) | 35 | – | 53 | – | · | –
C#CCOCCOCCOCCNc1nc(N2CCN(C(=O)CCCCCCCCCCNC(=O)[C@H](CCCCN)n3cc(C[C@@H](C)CC)nn3)CC2)nc(N2CCN(C(=O)CCCCCCCCCCNC(=O)[C@H](CCCN=C(N)N)n3cc(C[C@@H](C)CC)nn3)CC2)n1 | – | 47 | – | – | – | –
CN1C(=O)c2ccccc2NC(=O)[C@]12O[C@@H]2c1cccc(O)c1 | – | – | – | – | 24.1 | –
CCCCCN1C(=O)/C(=C/c2c(N3CCc4ccccc4C3)nc3ccccn3c2=O)SC1=S | – | – | – | – | 82 | –
Nc1ccc2c3c(cccc13)C(=O)N(c1ccccc1)C2=O | 972 | – | 235 | · | · | –
COc1ccc(/C=N/OCC(=O)NC(c2ccccc2)c2ccccc2)c(OC)c1 | – | – | – | – | – | –
Cc1ccc(N2C(=O)[C@@H]3[C@H](C2=O)C2CCCN2[C@@H]3C(=O)c2ccccc2)cc1 (stereo not given in full) | 31 | – | – | – | – | –
O=C(NCc1ccc(Cl)cc1)C1CCCN(c2cnccn2)C1 (stereo not given) | – | – | – | – | – | –
COc1ccccc1C(=O)Oc1ccc2c(c1)O/C(=C\c1ccncc1)C2=O | 35 | – | 124 | – | – | –
Cc1ccc(Cn2c(/C=C/c3ccco3)nc3ccccc32)cc1 | – | – | – | – | – | –
CC(C)(C)c1ccc(C(=O)NC(=S)NNC(=O)c2cccs2)cc1 | – | – | 290 | – | – | –
O=c1oc2ccc(Cl)cc2nc1/C=C(\O)c1cccs1 | – | – | – | – | – | –
